Compounds with a hit are over-represented: about 12% of the library has one in this group of screens.
L3MBTL1 block: qHTS Assay for the Inhibitors of L3MBTL1 | 230,000 tested, 0.66% active | AID 485360, 2010 | Potency, µM (highest dose often 57.1 µM), inactives show at the top dose activity, negative = inhibition, hits mostly inhibitors | AlphaScreen L3MBTL1–H3K9me1 peptide binding | Lethal(3)malignant brain tumor-like protein 1 (Homo sapiens), Q9Y468; further: on the % scale 0 is the no-effect control and ±100 the full control effect; nearly all actives have a fitted effect of over 60% in size
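AlphaScreen proximity signal between nickel-chelate acceptor and streptavidin donor beads (final 10 ug/mL) reports binding of 50 nM L3MBTL1 to 75 nM biotin-H3 K9me1 peptide; complex incubated with compounds 30 min at room temperature; cefsulodin titration as control.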
G9a inh: qHTS Assay for Inhibitors of Histone Lysine Methyltransferase G9a; Histone-lysine N-methyltransferase EHMT2 (Homo sapiens), Q96KQ7; G9a H3K9 monomethylation, AlphaScreen, 2 h; Potency, µM (titrated, usually from 102 µM), for inactives: top-dose activity, negative = inhibition, actives largely listed as inhibitors; 350,000 tested, 8.8% active; AID 504332, 2011; further: on the % scale 0 is the no-effect control and ±100 the full control effect; nearly all actives have a fitted effect of over 75% in size
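Using a bead-based AlphaScreen, monomethylated H3K9 product from 2 h room-temperature reactions (G9a 20 nM, peptide 500 nM, SAM 20 uM) was detected with 0.5 ug/mL rabbit anti-H3K9me1 antibody.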
BAZ2B block: qHTS Assay for Inhibitors of BAZ2B; Bromodomain adjacent to zinc finger domain protein 2B (Homo sapiens), Q9UIF8; AlphaScreen BAZ2B-H3K14Ac peptide displacement; Potency, µM (doses to about 114 µM), inactives show at the top dose activity change, negative = inhibition, usual class: inhibitors; 360,000 tested, 4.4% active; AID 504333, 2011; further: on the % scale 0 is the no-effect control and ±100 the full control effect; nearly all actives have a fitted effect of over 60% in size
Target sequence (Q9UIF8 whole entry, looked up, the tested form may be a part): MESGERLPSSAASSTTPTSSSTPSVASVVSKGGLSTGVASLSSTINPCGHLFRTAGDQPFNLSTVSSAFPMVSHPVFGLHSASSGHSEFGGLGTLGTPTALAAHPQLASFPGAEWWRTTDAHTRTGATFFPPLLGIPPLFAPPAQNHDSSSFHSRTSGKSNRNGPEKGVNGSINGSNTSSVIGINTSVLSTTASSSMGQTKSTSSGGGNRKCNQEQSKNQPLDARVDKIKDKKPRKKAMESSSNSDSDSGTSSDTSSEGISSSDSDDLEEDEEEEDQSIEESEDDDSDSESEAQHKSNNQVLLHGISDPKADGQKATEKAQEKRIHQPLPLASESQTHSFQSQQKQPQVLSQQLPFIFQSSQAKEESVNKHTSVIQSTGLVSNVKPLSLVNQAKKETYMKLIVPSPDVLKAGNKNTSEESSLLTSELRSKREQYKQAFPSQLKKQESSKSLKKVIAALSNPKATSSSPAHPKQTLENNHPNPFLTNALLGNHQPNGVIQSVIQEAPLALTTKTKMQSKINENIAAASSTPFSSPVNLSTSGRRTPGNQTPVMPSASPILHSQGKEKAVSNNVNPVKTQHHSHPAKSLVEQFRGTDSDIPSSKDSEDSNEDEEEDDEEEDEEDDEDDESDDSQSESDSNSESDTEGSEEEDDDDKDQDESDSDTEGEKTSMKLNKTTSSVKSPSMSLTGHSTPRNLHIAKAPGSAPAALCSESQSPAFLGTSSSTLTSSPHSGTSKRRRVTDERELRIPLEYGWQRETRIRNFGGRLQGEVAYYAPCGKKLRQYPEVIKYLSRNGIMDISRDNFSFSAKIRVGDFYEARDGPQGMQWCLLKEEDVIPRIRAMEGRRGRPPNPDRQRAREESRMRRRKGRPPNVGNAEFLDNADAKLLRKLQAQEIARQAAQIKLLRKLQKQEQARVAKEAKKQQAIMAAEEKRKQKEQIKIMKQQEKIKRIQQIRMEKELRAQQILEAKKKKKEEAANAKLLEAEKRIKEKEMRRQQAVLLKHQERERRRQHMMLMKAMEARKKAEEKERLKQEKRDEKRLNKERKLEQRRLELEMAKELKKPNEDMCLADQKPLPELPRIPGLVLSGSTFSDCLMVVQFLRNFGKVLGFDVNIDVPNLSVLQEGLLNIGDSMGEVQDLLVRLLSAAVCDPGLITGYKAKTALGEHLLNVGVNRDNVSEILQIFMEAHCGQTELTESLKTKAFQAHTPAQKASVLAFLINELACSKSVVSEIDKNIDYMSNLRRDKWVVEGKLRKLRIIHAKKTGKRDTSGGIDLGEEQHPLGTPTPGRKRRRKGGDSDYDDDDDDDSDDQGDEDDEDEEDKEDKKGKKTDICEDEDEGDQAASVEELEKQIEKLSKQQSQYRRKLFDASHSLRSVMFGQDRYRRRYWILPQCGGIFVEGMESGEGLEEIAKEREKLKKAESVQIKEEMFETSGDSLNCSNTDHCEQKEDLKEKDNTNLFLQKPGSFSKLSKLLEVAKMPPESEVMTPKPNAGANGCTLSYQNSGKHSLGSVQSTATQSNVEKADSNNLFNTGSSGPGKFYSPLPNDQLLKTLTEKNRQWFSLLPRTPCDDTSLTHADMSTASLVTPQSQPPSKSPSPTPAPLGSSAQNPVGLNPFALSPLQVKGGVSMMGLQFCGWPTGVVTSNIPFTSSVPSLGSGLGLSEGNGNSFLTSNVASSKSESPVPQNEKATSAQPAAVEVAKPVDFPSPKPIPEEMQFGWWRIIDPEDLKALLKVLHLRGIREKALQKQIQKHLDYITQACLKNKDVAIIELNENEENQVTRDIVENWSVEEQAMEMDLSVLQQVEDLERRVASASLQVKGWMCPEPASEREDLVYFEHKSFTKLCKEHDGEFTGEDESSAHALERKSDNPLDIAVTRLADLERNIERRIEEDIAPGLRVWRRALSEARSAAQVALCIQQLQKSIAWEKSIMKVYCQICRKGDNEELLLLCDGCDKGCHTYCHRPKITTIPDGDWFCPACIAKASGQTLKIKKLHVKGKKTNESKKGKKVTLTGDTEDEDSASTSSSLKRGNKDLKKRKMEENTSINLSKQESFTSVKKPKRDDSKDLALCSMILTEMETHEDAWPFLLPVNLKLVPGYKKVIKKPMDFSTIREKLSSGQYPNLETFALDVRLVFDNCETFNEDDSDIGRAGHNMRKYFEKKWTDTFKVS
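Multi-concentration screen (max 110 uM) measuring displacement of acetylated histone H3 peptide from BAZ2B by AlphaScreen, using 50 nM protein, 50 nM peptide and 10 ug/mL streptavidin donor plus Ni-chelate acceptor beads.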
JMJD2A Tudor: qHTS Assay for Inhibitors of JMJD2A-Tudor Domain | AlphaScreen JMJD2A-Tudor / H3K4me3 peptide binding | Potency, µM (doses to about 114 µM), without a hit: at the highest dose activity change, negative = inhibition, hits mostly inhibitors | Lysine-specific demethylase 4A (Homo sapiens), O75164 | 390,000 tested, 4.4% active; further: on the % scale 0 is the no-effect control and ±100 the full control effect; nearly all actives have a fitted effect of over 50% in size
HP1b binding inh: HTS for Inhibitors of HP1-beta Chromodomain Interactions with Methylated Histone Tails. Chromobox protein homolog 1 (Homo sapiens), P83916. AlphaScreen HP1-beta / biotin-H3K9me3 peptide binding. Potency, µM (highest dose often 114 µM), for inactives: top-dose activity change, negative = inhibition, hits mostly inhibitors. 390,000 tested, 0.56% active; further: nearly all actives have a fitted effect of over 70% in size
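AlphaScreen: HP1-beta (50 nM) preformed 30 min with biotin-H3(1-18)K9me3 peptide (50 nM) in PBS pH 7.4, 0.01% Tween-20. Compound added for 30 min at RT, then streptavidin donor/nickel chelate acceptor beads (10 ug/mL) for 30 min.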
Sfp PPTase inh: qHTS Assay for Inhibitors of Bacillus subtilis Sfp phosphopantetheinyl transferase (PPTase) | 4'-phosphopantetheinyl transferase ffp (Bacillus subtilis), Q9F4F7 | Biochemical Sfp PPTase activity, qHTS | 310,000 tested, 3.5% active | Potency, µM, for inactives: largest response in the series, negative = inhibition, actives largely listed as inhibitors;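 further: the enzyme is Sfp with the accession as filed and its product quenches rhodamine fluorescence; 0% = enzyme reaction without inhibitor and -100% = no enzyme wells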
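Fluorescence-quenching assay with 15 nM Sfp, 5 uM rhodamine-CoA and 12.5 uM BHQ-2-labelled ybbR peptide in pH 7.6 Hepes/MgCl2 buffer. Enzyme was pre-incubated with compound for 15 min at room temperature. Rate was taken from the 30-min fluorescence change (525/598 nm).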
The depositor's hits bear a star; u = inconclusive; x = no result shown; [ ] = another dose, or the depositor's remark. The call rests on the fitted dose curve; in most records, active means well fitted curve in the direction sought with a large enough effect; inconclusive means small, poorly fitted or top-dose-only effect, or another doubt; inactive means no such curve, though single readings can be large; an effect the other way counts as inactive or inconclusive. Potency means the concentration at half of the fitted maximal effect.

SMILES	L3MBTL1 block	G9a inh	BAZ2B block	JMJD2A Tudor	HP1b binding inh	Sfp PPTase inh
COc1cc(/C=N/NC(=O)c2ccccc2)ccc1O	2%	25%	1%	1%	28%	9%
C#CCOCCOCCOCCNc1nc(N2CCN(C(=O)CCCCCCCCCCNC(=O)[C@@H](CCSC)n3cc(CCO)nn3)CC2)nc(N2CCN(C(=O)CCCCCCCCCCNC(=O)[C@H](CCCN=C(N)N)n3cc(C[C@@H](C)CC)nn3)CC2)n1	-8%	-15%[2.33 µM]	50µM*	45µM*	-32%	x
Cc1cc(C(=O)C(=O)Nc2nncs2)c(C)n1-c1ccc(Cl)cc1	x	-24%[59 µM]	-28%	-12%	-9%	x
CC1(C)Cc2c(sc(N)c2C#N)C(C)(C)N1	0%	x	-8%	10%	14%	18µM*
CN1CCN(/N=C/c2nc(-c3cccc([N+](=O)[O-])c3)n3ccccc23)CC1	-11%	u	u	u	-11%	79µM*
CCN(CC)S(=O)(=O)c1cccc(N=NC2=C(O)CCCC2=O)c1	-2%	u	u	-27%	23%	-3%
COc1ccc(CC(=O)NCC(c2cccs2)S(=O)(=O)c2ccc(C)cc2)cc1 (stereo not given)	x	-6%[59 µM]	-15%	-6%	18%	x
Cc1ccccc1OCC(=O)OCc1cc(=O)n2nc(C3CCCCC3)sc2n1	x	3%[59 µM]	-2%	-8%	36%	x
COc1ccc(C2(CNC(=O)C(=O)Nc3ccccc3C)CCCC2)cc1OC	x	1%[59 µM]	-4%	-2%	31%	x
COCCCn1c(=O)/c(=C\c2ccccc2OC(C)C)s/c1=C(/C#N)C(=O)Nc1ccc(C(=O)O)cc1	-9%	45µM*	50µM*	u	-15%	-25%
O=c1/c(=C/c2ccccn2)sc2nc3ccccc3n12	5%	50µM*	2%	u	26%	-4%
O=S(=O)(/N=C(/NS(=O)(=O)c1ccccc1)c1ccccc1)c1ccccc1	12%	u	-3%	-18%	38%	17%
COc1ccc(-n2nc3ccc(NC(=O)c4c(OC)cccc4OC)cc3n2)cc1	x	31%[59 µM]	9%	3%	76%	x
COc1ccc(C(=O)Nc2ccncc2)cc1OC	x	-11%[12.7 µM]	5%	-11%	22%	-9%
Cc1ccsc1/C=N/N1CCN(Cc2ccccc2)CC1	-26%	32µM*	u	56µM*	u	-8%
CC(C)(C)NC(=O)CCc1nnc(Cc2c[nH]c3ccccc23)o1	-2%	45µM*	18%	-15%	35%	6%
Cc1ccc(N(C)S(=O)(=O)c2nnc(NC(=O)C3CCCCC3)s2)cc1	x	-2%[59 µM]	28%	28%	94%	x
O=C(N/N=C/c1ccc2cccnc2c1)c1ccco1	x	28µM*	5%	-9%	24%	23%
Cc1cccc(NS(=O)(=O)c2ccc(Br)s2)n1	x	u	-8%	-11%	25%	11%
Cn1c(=O)c2c(-c3ccccc3)n3c(c2n(C)c1=O)C(c1ccc([N+](=O)[O-])cc1)Nc1ccccc1-3 (stereo not given)	x	-25%[59 µM]	-10%	-16%	7%	x
Nc1[nH][nH]c(=O)c1N=Nc1cccc(Cl)c1	-19%	u	u	u	-8%	5%
COc1cc(OC)cc(C(=O)NC(=S)NNC(=O)[C@H]2C[C@@H]2c2ccccc2)c1	1%	20µM*	-19%	u	-23%	-9%
Oc1c(Cl)cc(CN2CCOCC2)c2cccnc12	u	-1%[2.33 µM]	7.9µM*	11µM*	-26%	x
CCC(C)(C)c1nnc(NC(=O)C2CCN(C(=O)c3ccco3)CC2)s1	x	1.8µM*	u	35µM*	u	-101%
COc1cc(F)c(S(=O)(=O)N2CCN(S(=O)(=O)c3cccc(NC(C)=O)c3)CC2)c(F)c1	x	x	x	-15%	x	x
SMILES	L3MBTL1 block	G9a inh	BAZ2B block	JMJD2A Tudor	HP1b binding inh	Sfp PPTase inh
COc1ccccc1NC(c1cccnc1)c1ccc2cccnc2c1O (stereo not given)	u	1.4µM*	14µM*	22µM*	u	20µM*
Cc1csc(NC(=O)CSc2ccc(-c3ccccn3)nn2)n1	x	3%	7.1µM*	22µM*	13%	14%
CC(C)c1ccc(/C=C(\c2nc3ccccc3[nH]2)S(=O)(=O)c2ccccc2)cc1	-17%	6%[59 µM]	-31%	-14%	0%	20%
CCCn1c(C(C)Nc2nc(-c3cccc(Br)c3)cs2)nc2ccccc21 (stereo not given)	-4%	u	-28%	u	16%	-13%
Cc1c(Cl)cccc1NC(=O)COC(=O)c1c2c(nc3ccccc13)CCN(Cc1ccccc1)C2	-12%	-32%[59 µM]	-36%	-30%	12%	6%
Cc1cccc(CC(=O)NCc2nc3cccnc3n2Cc2ccc(F)cc2)c1	x	10%[59 µM]	3%	-7%	11%[57 µM]	x
Cc1ccc(NS(=O)(=O)c2ccc3c(c2)CCC(C)(C)O3)cc1C	x	x	x	-6%	x	x
COC(=O)c1ccc2c(=O)n(Cc3ccc(C(=O)NCCCN4CCC(C)CC4)cc3)c(=S)[nH]c2c1	u	35µM*	-25%	-23%	28%	-7%
O=C(/C=C/c1ccco1)Oc1cccc2cccnc12	-16%	x	45µM*	u	7%	-22%
O=C1[C@H]2[C@H]3[C@H](O)[C@H](O)C/C(=N/OCc4ccccc4)[C@@H]3CC[C@@H]2C(=O)N1Cc1ccc2c(c1)OCO2	x	x	x	x	x	11%
COc1ccc(/C=N/NC(=O)Cn2nc([N+](=O)[O-])cc2C)c(OC)c1OC	1%	0%	-11%	-9%	20%	13%
CCOc1ccc(-c2csc(-c3c(N)c(C(=O)c4ccc5c(c4)OCO5)n4ccccc34)n2)cc1	x	44%[59 µM]	10%	-7%	103%	x
COC(=O)c1ccc2nc(NC(=O)CN3C(=O)CCC3=O)sc2c1	1%	-7%[2.33 µM]	56µM*	-21%[11.4 µM]	-6%	28µM*
O=C1C2C(C(=O)N1/N=C/c1ccc(N3CCCCC3)o1)C1C=CC2C12CC2 (stereo not given)	-5%	u	-30%	-23%	-3%	1µM*
Cc1sc2nc(CSCC(=O)Nc3c(F)cccc3F)[nH]c(=O)c2c1C	7%	15%[2.33 µM]	9%	-12%	38%	x
Cc1cc(N/N=C/c2ccncc2)nc2ccccc12	1%[11.4 µM]	-2%	-26%	u	8%	-19%
